{
  "source": "the supplement of paper PMC9135407",
  "test_system": "primary human hepatic stellate cells (donor 1)",
  "experiment": "scaled lipid accumulation score (0 = DMSO-like, 1 = nortriptyline-like); higher = stronger HSC inactivation (lipid re-accumulation), active = hit call of the paper",
  "settings": "48 h",
  "key": {"[1]": {"settings": "library stock concentration: 1 mM"}, "[2]": {"settings": "library stock concentration: 10 mM"}},
  "note": "“And” between values parts separate entries of the source, which are not always exact repeats. Identical values can stand only once. The whole screen tested about 5,800 compounds, of which about 620 (11%) showed activity. Shown is part of a subset that was picked to be rich in actives. Unmarked numbers belong to inactive results.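 Rule for the calls: active = score above a cut-off or among the top three wells of a plate; in these data no inactive exceeds 0.85.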",
  "data": [
    {"smiles": "CCCCC/C=C\\C/C=C\\C/C=C\\C/C=C\\CCCC(=O)NC[C@@H](C)O", "note": "[R-2 Methanandamide]", "values": [
      {"measurement": "scaled lipid accumulation score", "setting": "[1]", "result": "≤ 0"}
    ]},
    {"smiles": "COC[C@@H]([C@H](O)[C@H](O)C(=O)NCC[C@H](C)c1nc(/C=C/C[C@@H]2O[C@]3(C[C@@H](O)[C@@H]2C)O[C@H]([C@H](C[C@H](O)[C@H](C)[C@H](O)[C@H](C)/C=C(C)/C(C)=C/C=C/C(C)=C\\C#N)OC)[C@H](OP(=O)(O)O)C3(C)C)co1)N(C)C", "note": "[Calyculin A]", "values": [
      {"measurement": "scaled lipid accumulation score", "setting": "library stock concentration: 500 uM", "result": 0.228}
    ]},
    {"smiles": "C=C1[C@@H](C)[C@H]2[C@H](Cc3ccccc3)NC(=O)C23[C@H](OC(C)=O)/C=C/[C@](C)(O)C(=O)[C@@H](C)C/C=C/[C@H]3[C@@H]1O", "note": "(stereo not given in full) [Cytochalasin D]", "values": [
      {"measurement": "scaled lipid accumulation score", "setting": "library stock concentration: 9.9 mM", "result": "0.918 (active)"}
    ]},
    {"smiles": "C=C1[C@@H](C)[C@H]2[C@H](Cc3ccccc3)NC(=O)[C@]23OC(=O)/C=C/[C@H](O)CCC[C@@H](C)C/C=C/[C@H]3[C@@H]1O", "note": "[Cytochalasin B]", "values": [
      {"measurement": "scaled lipid accumulation score", "setting": "library stock concentration: 10.4 mM", "result": 0.806}
    ]},
    {"smiles": "CC[C@@H](C)C(=O)O[C@H]1[C@H](O)[C@H]2[C@@H](CN3C[C@@H](C)CC[C@H]3[C@@]2(C)O)[C@@H]2C[C@]34O[C@]5(O)[C@@H](OC(=O)[C@](C)(O)[C@@H](C)O)CC[C@@]3(C)[C@@H]5[C@@H](OC(C)=O)[C@@H](OC(C)=O)[C@H]4[C@@]21O", "note": "(stereo in doubt) [Protoveratrine b]", "values": [
      {"measurement": "scaled lipid accumulation score", "setting": "[2]", "result": "≤ 0"}
    ]},
    {"smiles": "COc1ccc2c(c[n+](C)c3c4cc5c(cc4ccc23)OCO5)c1OC", "note": "[Chelerythrine chloride]", "values": [
      {"measurement": "scaled lipid accumulation score", "setting": "library stock concentration: 80 uM", "result": "≤ -0.016"},
      {"measurement": "scaled lipid accumulation score", "setting": "library stock concentration: 400 uM", "result": "≤ -0.016"},
      {"measurement": "scaled lipid accumulation score", "setting": "[2]", "result": "0.308 and 0.167"}
    ]},
    {"smiles": "COc1ccc2c(c[n+](C)c3c4cc5c(cc4ccc23)OCO5)c1OC.Cl", "note": "[Chelerythrine chloride]", "values": [
      {"measurement": "scaled lipid accumulation score", "setting": "library stock concentration: 2 mM", "result": "1.1 (active)"}
    ]},
    {"smiles": "COc1ccc2c(c[n+](C)c3c4cc5c(cc4ccc23)OCO5)c1OC", "note": "[Chelerythrine Chloride]", "values": [
      {"measurement": "scaled lipid accumulation score", "setting": "library stock concentration: 3.33 mM", "result": 0.656}
    ]},
    {"smiles": "COc1ccc2c(c1OC)CN1CCc3cc4c(cc3C1C2)OCO4", "note": "(stereo not given) [(d,l)-Tetrahydroberberine]", "values": [
      {"measurement": "scaled lipid accumulation score", "result": "≤ 0"}
    ]},
    {"smiles": "CCCCC/C=C\\C/C=C\\C/C=C\\C/C=C\\CCC(C)C(=O)NCCF", "note": "(stereo not given)", "values": [
      {"measurement": "scaled lipid accumulation score", "setting": "[1]", "result": 0.05}
    ]},
    {"smiles": "C/C=C1/C[N+]2(C)CCC34C(=C(C=O)[C@H]1C[C@@H]32)Nc1ccccc14", "note": "(stereo not given in full) [Fluorocurarine chloride]", "values": [
      {"measurement": "scaled lipid accumulation score", "result": "≤ 0"}
    ]},
    {"smiles": "CC(C)C1CNC(C(=O)O)C1CC(=O)O", "note": "(stereo not given) [Dihydrokainic acid]", "values": [
      {"measurement": "scaled lipid accumulation score", "setting": "[2]", "result": 0.08}
    ]},
    {"smiles": "CCCCC/C=C\\C[C@@H](/C=C/C=C\\C/C=C\\CCCC(=O)O)OO", "values": [
      {"measurement": "scaled lipid accumulation score", "setting": "library stock concentration: 100 uM", "result": "≤ -0.021"}
    ]}
  ]
}
